The panel holds about 83,000 compounds, 20% with a hit somewhere; the sample as a whole holds those more often.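 Assay: single dose, 48 h. Readout: percent growth (0 = no net growth; negative = cell death). Active: <10.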 A number with no mark means an inactive call. Calls of active or inactive are those of the source.
Legend:
Test in all cases: NCI-60 one-dose screen, 48 h (100 = growth as untreated, 0 = no growth, -100 = all killed)
Settings in all cases: 10 µM unless noted
[1] = system: NCI-H23 lung
[2] = system: NCI-H226 lung
[3] = system: NCI-H322M lung
[4] = system: HOP-62 NSCLC
[5] = system: NCI-H460 lung
[6] = system: NCI-H522 lung
[7] = system: A549/ATCC NSCLC
[8] = system: 786-0 renal
[9] = system: COLO 205 colon
[10] = system: DU-145 prostate
[11] = system: K-562 leukemia
[12] = system: MALME-3M melanoma
[13] = system: MDA-MB-231 breast
[14] = system: RXF 393 renal
[15] = system: SF-268 CNS
[16] = system: SF-295 CNS
[17] = system: SF-539 CNS
[18] = system: UACC-257 melanoma
[19] = system: M14 melanoma

Structure (SMILES) | growth [1] | growth [2] | growth [3] [%] | growth [4] | growth [5] | growth [6] | growth [7] | growth [8] | growth [9] | growth [10] | growth [11] | growth [12] | growth [13] | growth [14] | growth [15] | growth [16] | growth [17] | growth [18] | growth [19]
COc1cccc(-c2nc(Nc3ccc(S(N)(=O)=O)cc3)c3ccccc3n2)c1 | 37.9% | 25.9% | 50.3 | 58.9% | 18.4% | 23.9% | 27.7% | 5.42% (active) | 27.8% | 29.4% | 10.3% | 37.9% | 13.3% | 12.5% | 33.7% | 2.4% (active) | 11.9% | 68.4% | 38.7%
O=c1[nH]c2ccc(Cl)cc2cc1CSc1nccc(-c2ccc(Cl)cc2)n1 | 53.9% | 8.77% (active) | 56.8 | 7.77% (active) | 36.6% | 33.6% | 50.1% | 49.8% | 71.7% | 78.9% | 64.7% | 51% | 45.7% | 35.3% | 54.3% | 16.8% | 3.24% (active) | 60.9% | 71.1%
CCCCSc1nc(NCCc2c[nH]c3ccccc23)c(C#N)c(-c2ccccc2)n1 | 15.8% | 44.6% | 83.8 | 39.7% | 14.5% | 47.4% | 39.1% | 10.6% | 24.8% | 54% | 8.19% (active) | 86.9% | 18.3% | -8.31% (active) | 39.9% | 48.4% | 46.6% | 81.4% | 60.1%
C=C1CC[C@@H]2[C@]3(C)COC(c4cn[nH]c4-c4ccc(Br)cc4)O[C@@H]3CC[C@@]2(C)[C@@H]1C/C=C1/C(=O)OCC1O (stereo partly drawn) | -86.1% (active) | -83.3% (active) | 32 | -46.1% (active) | -82.3% (active) | -57.5% (active) | -30.5% (active) | -95.5% (active) | -54.6% (active) | -78.6% (active) | 7.76% (active) | -70.7% (active) | -65.8% (active) | -89.1% (active) | -13.3% (active) | -65.6% (active) | -94.4% (active) | -71.4% (active) | -69.5% (active)
Brc1ccc(N/N=C/c2c[nH]c3ccc(Br)cc23)nc1 | -58.2% (active) | 3.09% (active) | 17.6 | -16.7% (active) | -75.3% (active) | -55.5% (active) | 0.0958% (active) | -23.8% (active) | -89.1% (active) | 15.6% | -33.1% (active) | -57.4% (active) | -63.5% (active) | -22.9% (active) | 10.5% | -78.3% (active) | -41.5% (active) | 7.1% (active) | -71.3% (active)
COc1ccc(-c2ccnc(SCc3cc4ccccc4[nH]c3=O)n2)cc1 | 76.1% | 63.5% | 82.5 | 32.3% | 33.6% | 46.9% | 61% | 71% | 77.5% | 81.2% | 11.1% | 65.9% | 59.1% | 40.2% | 87.7% | 50.3% | 50% | 79.5% | 44.8%
C=CC(=O)Nc1ccc(C)c(Oc2ccc(Cl)cc2)c1 | 55.9% | 41.7% | 48.4 | 63% | 20.5% | 3.62% (active) | 47.2% | 55.1% | 55.7% | 68.6% | 53.2% | 73.8% | 44.1% | 38.5% | 57.1% | 58% | 30.2% | 66.6% | 72.3%
CN(C)c1nc(NCCNS(=O)(=O)c2ccc(C3=Nc4c(N)nc(N)nc4NC(c4ccc(C(F)(F)F)cc4)C3)cc2)nc(Nc2ccc(F)cc2)n1 (stereo not drawn) | 31.5% | 24.3% | 46.7 | 56.1% | -7.38% (active) | 5.71% (active) | 45.8% | -35.4% (active) | -83.5% (active) | 26.9% | 1.59% (active) | -36.8% (active) | -37.4% (active) | -11.9% (active) | 28% | 20.8% | -65.4% (active) | 43% | 7.55% (active)
O=c1[nH]c(=O)c2c(-c3cc4ccccc4oc3=O)ccnc2[nH]1 | 61.3% | 74.8% | 97 | 26.4% | 88.8% | 68.5% | 91.9% | 43.9% | 108% | 88% | 106% | 64% | 64.9% | 69.5% | 79.6% | 3.14% (active) | 70.2% | 103% | 91.4%
COc1ccc2[nH]c(=O)c(CSc3nccc(-c4ccc(OC)c(OC)c4)n3)cc2c1 | 35.4% | -13.2% (active) | 40.6 | 0.29% (active) | 18.1% | -17.4% (active) | 18.3% | 30.4% | 36.5% | 37.4% | 11.4% | -2.09% (active) | 6.47% (active) | -13.7% (active) | 28% | -30.4% (active) | 24.7% | 38.9% | 47.8%
Cc1cccc(-c2nc(Nc3cccc(S(N)(=O)=O)c3)c3ccccc3n2)c1 | 39.6% | 54.3% | 52.2 | 80.2% | 37.6% | 4.87% (active) | 35.7% | 5.75% (active) | 51.9% | 57.3% | 10.2% | 75% | -13.6% (active) | 29.2% | 46.2% | 20.2% | -9.93% (active) | 87% | 54%
C=C1CCC2C3(C)COC(c4cc(F)cc(F)c4)OC3CCC2(C)C1CC(O)C1=CCOC1=O (stereo not drawn) | 64.9% | 92.1% | 95 | 90.6% | 66.3% | 11.9% | 75.2% | 30.3% | 59.5% | 72.9% | 24.6% | 88.6% | 63.2% | 56.4% | 97.3% | 77.9% | 79.6% | 73.7% | 58.7%

Reference: PubChem BioAssay (NCI)
